Results reported in ChEMBL document CHEMBL4513146, “CO-ADD screening of Karazin Kharkiv National University (Ukraine) compounds”.
Measured potencies and affinities stand elsewhere.

Legend:
Staphylococcus aureus = details: Concentration 32 ug.mL-1;; ASSAY_TEST Inhibition of Bacterial Growth; detection method Absorption (OD600); MEDIA CAMHB; plate type 384well; NBS; CORNING #3640; time 18 hr
Escherichia coli = details: Concentration 32 ug.mL-1;; ASSAY_TEST Inhibition of Bacterial Growth; detection method Absorption (OD600); MEDIA CAMHB; plate type 384well; NBS; CORNING #3640; time 18 hr

Structure (SMILES)	Inhibition (Staphylococcus aureus)	Inhibition (Escherichia coli)
COc1ccc(-c2cc3c4nn(CC(=O)Nc5ccc(C)c(C)c5)c(=O)n4ccn3n2)cc1	9.35%	6.79%
Cc1ccc(-c2cc3c4nn(CC(=O)Nc5cc(F)ccc5C)c(=O)n4ccn3n2)cc1C	8.9%	-4.51%
C=Cc1ccc(CN(c2ccc(F)cc2)S(=O)(=O)c2ccc3nnc(C)n3c2)cc1	-1.19%	-7.93%
CCCN(C)c1nccn2c(=O)n(CC(=O)Nc3cccc(C(F)(F)F)c3)nc12	6.48%	3.02%
O=c1c2sccc2n2c(=O)n(Cc3ccc(F)cc3)nc2n1Cc1cccs1	13.21%	-2.41%
Cc1ccc(NC(=O)Cn2nc3cc(C)nc(Nc4ccc(F)c(C)c4)n3c2=O)cc1	11.03%	0.27%
Cc1oc(-c2cccc(Cl)c2)nc1CSc1nc2ccccc2n2c(C(C)C)nnc12	3.52%	-2.96%
COc1ccc(-c2cc3c4nn(CC(=O)Nc5c(C)cc(C)cc5C)c(=O)n4ccn3n2)cc1	9.75%	4.81%
COC(=O)c1ccc(CN(c2cccc(C)c2)S(=O)(=O)c2cccn3c(C)nnc23)o1	5.77%	-6.24%
COc1ccc(NC(=O)Cn2nc3ccc(SCc4ccc(Cl)cc4)nn3c2=O)cc1	-5.92%	-10.26%
O=C(Cn1nc2c3cc(F)ccc3ncn2c1=O)Nc1ccc2c(c1)OCO2	5.65%	-3%
CCc1cccc(NC(=O)Cn2c(=O)c3nnc(C(C)C)n3c3ccccc32)c1	12.07%	8.67%
CCOC(=O)N1CCN(C(=O)CCc2nnc3c4cc(-c5ccccc5)nn4ccn23)CC1	4.14%	-0.18%
C=Cc1ccc(Cn2nc3c(=O)n(-c4ccc(C)c(C)c4)ccn3c2=O)cc1	0.4%	3.59%
CCc1nnc2c(S(=O)(=O)N(Cc3cccc(Cl)c3)c3ccccc3)cccn12	4.22%	-6.56%
Cc1ccccc1Oc1nccn2c(=O)n(CC(=O)Nc3cc(F)ccc3F)nc12	11.37%	-2.39%
CCc1nnc2c(S(=O)(=O)N(Cc3cccc(F)c3)c3ccc(F)cc3)cccn12	-7.77%	-5%
O=C(Cn1nc2c3c4c(sc3ncn2c1=O)CCCC4)NCc1ccc(F)cc1	8.69%	-4.83%
COc1cccc(-n2ccn3c(SCC(=O)NC(C)C)nnc3c2=O)c1	11%	-7.26%
Cc1ccc(NC(=O)Cn2nc3ccc(-c4ccccc4)nn3c2=O)cc1	2.61%	-12.45%
Cc1ccc(NC(=O)Cn2nc3c(N4CC(C)CC(C)C4)nccn3c2=O)c(F)c1 (centres undefined)	10.72%	1.48%
O=c1c2sccc2n2c(=S)[nH]nc2n1CC1CCCO1 (centres undefined)	3.07%	-0.32%
COc1ccc(C)cc1NC(=O)Cn1nc2ccc(SC(C)(C)C)nn2c1=O	2.65%	-6.39%
Cc1ccc(NC(=O)Cn2c(=O)c3nnc(C(C)C)n3c3ccccc32)cc1C	7.95%	6.48%

Structure (SMILES)	Inhibition (Staphylococcus aureus)	Inhibition (Escherichia coli)
COc1cccc(NC(=O)Cn2nc3c(=O)n(-c4ccc(Br)cc4)ccn3c2=O)c1	-2.73%	-3.42%
CCc1nnc2c(S(=O)(=O)N(Cc3ccc(F)cc3)c3cccc(Cl)c3)cccn12	8.4%	-8.07%
Cc1ccc(-c2cc3c4nnc(CCC(=O)N5CCC(Cc6ccccc6)CC5)n4ccn3n2)cc1C	10.73%	2.4%
Cc1ccc(NC(=O)Cn2nc3ccc(SC4CCCCC4)nn3c2=O)c(Cl)c1	-1.24%	-5.46%
O=c1c2sccc2n2c(=O)n(Cc3ccccc3F)nc2n1Cc1cccs1	-3.2%	-12.46%
COc1ccccc1-n1ccn2c(SCC(=O)c3ccc(C)cc3C)nnc2c1=O	6.26%	-10.12%
Cc1cccc(NC(=O)Cn2nc3c4cc(-c5ccc(Cl)cc5)nn4ccn3c2=O)c1C	5.13%	-1.29%
CCCCOc1ccc(-c2cc3c4nnc(SCC(=O)NCc5ccccc5)n4ccn3n2)cc1	-2.73%	-6.82%
C=Cc1ccc(CN(c2ccc(CC)cc2)S(=O)(=O)c2cccn3c(C)nnc23)cc1	9.91%	-2.55%
Cc1cccc(Oc2nccn3c(=O)n(CC(=O)Nc4ccccc4C(F)(F)F)nc23)c1C	14.33%	3.1%
Cc1ccc(-c2cc3c4nn(CC(=O)Nc5ccccc5C)c(=O)n4ccn3n2)cc1C	5.58%	2.13%
CCc1nnc2c(SCC(=O)Nc3ccccc3Br)nc3ccccc3n12	10.46%	0.26%
Cc1cc2nn(CC(=O)Nc3ccccc3)c(=O)n2c(Nc2ccc(C)c(F)c2)n1	8.29%	-1.41%
COc1ccc(C)cc1NC(=O)CSc1nc2ccccc2n2cnnc12	16.59%	4.56%
COc1ccc(NC(=O)Cn2nc3ccc(SC(C)(C)C)nn3c2=O)cc1OC	4.97%	2.49%
CCCc1ccc(S(=O)(=O)Nc2ccc3nncn3n2)cc1	16.11%	2.74%
COc1cccc(-n2ccn3c(SCc4cccc(C)c4)nnc3c2=O)c1	13.81%	-5.33%
CC(C)c1ccc(NC(=O)Cn2nc3ccc(SCc4ccc(Cl)cc4)nn3c2=O)cc1	4.11%	-6.33%
Cc1ccc(Cl)cc1NC(=O)Cn1nc2c(SC3CCCCC3)nccn2c1=O	6.67%	-3.22%
COc1ccc(-c2cc3c4nn(CC(=O)Nc5ccc(F)cc5)c(=O)n4ccn3n2)cc1	-1.37%	-7.82%
O=c1n(Cc2cccc(C(F)(F)F)c2)nc2ccc(S(=O)(=O)N3CCCC3)cn12	14.07%	-1.1%
CCc1ccc(N(Cc2cccc(F)c2)S(=O)(=O)c2cccn3c(C)nnc23)cc1	10.02%	-2.48%
O=S(=O)(c1cccn2cnnc12)N(Cc1cccc(Cl)c1)c1ccc(F)cc1	-11.31%	-14.45%
COC(=O)c1sccc1NC(=O)Cn1nc2c(Oc3ccccc3)nc3ccccc3n2c1=O	9.09%	0.17%

Structure (SMILES)	Inhibition (Staphylococcus aureus)	Inhibition (Escherichia coli)
CCOc1ccc(-n2ccn3c(SCC(=O)c4cccc(Cl)c4)nnc3c2=O)cc1	18.89%	0.66%
Cc1ccc(Oc2nccn3c(=O)n(CC(=O)Nc4cc(F)ccc4F)nc23)cc1	15.96%	-1.03%
O=C(Cn1nc2ccc(SCc3ccc(Cl)cc3)nn2c1=O)NCc1ccccc1	7.82%	-9.37%
COc1cc(OC)c(NC(=O)Cn2nc3c(Sc4ccc(C)cc4C)nccn3c2=O)cc1Cl	-8.98%	-14.71%
Cc1cccc(CN(c2ccc(F)cc2)S(=O)(=O)c2ccc3nnc(C)n3c2)c1	5.07%	-8.57%
Cc1cccc(N(Cc2ccccc2)S(=O)(=O)c2cccn3c(C)nnc23)c1	19.49%	-3.05%
Cc1ccc(C)c(NC(=O)Cn2nc3ccc(-c4ccc(C)c(C)c4)nn3c2=O)c1	-1.85%	-17.07%
CCc1nnc2c(SCC(=O)Nc3cccc(Br)c3)nc3ccccc3n12	1.73%	-7.45%
O=C(Cn1nc2c(SCc3ccc(Cl)cc3)nccn2c1=O)Nc1ccccc1F	4.88%	-0.33%
COc1ccc(-c2cc3c4nnc(SCC(=O)NCc5cccc(OC)c5OC)n4ccn3n2)cc1	4.12%	-5.71%
O=C(Cn1nc2c3cc(-c4ccc(F)cc4)nn3ccn2c1=O)Nc1ccc2c(c1)OCCO2	10.64%	1.96%
COc1ccc(C)cc1NC(=O)Cn1nc2ccc(SCc3ccc(Cl)cc3)nn2c1=O	8.35%	-14.85%
CCOc1ccc(C(=O)CSc2nnc3c(=O)n(-c4ccc(Br)cc4)ccn23)cc1	15.75%	-1.32%
O=c1n(Cc2c(F)cccc2Cl)nc2ccc(-c3ccccc3)nn12	7.33%	0.7%
CCc1ccc(N(Cc2ccc(OC)cc2)S(=O)(=O)c2cccn3c(C)nnc23)cc1	5.17%	-2.97%
Cc1ccccc1CSc1nnc2c(=O)n(-c3ccc(Br)cc3)ccn12	1.11%	-8.83%
Cc1ccc(Oc2nccn3c(=O)n(CC(=O)NCc4cccs4)nc23)cc1	11.07%	1.37%
COC(=O)c1ccccc1NC(=O)CSc1nc2ccccc2n2c(C(C)C)nnc12	10.06%	-3.26%
O=C(CSc1nnc2c(=O)n(-c3ccc(F)cc3)ccn12)c1ccccc1Cl	19.94%	-2.26%
Cc1ccc(Sc2nccn3c(=O)n(CC(=O)Nc4ccccc4C)nc23)c(C)c1	-3.06%	-8.99%
CCOc1ccc(C(=O)Cn2nc3n(Cc4ccccc4OC)c(=O)c4sccc4n3c2=O)cc1	-7.18%	-6.25%
CCc1cccc(C)c1NC(=O)Cn1nc2ccc(SCc3ccc(Cl)cc3)nn2c1=O	-4.43%	-10.21%
COc1cccc(-n2ccn3c(SCC(=O)Nc4ccc5c(c4)OCCO5)nnc3c2=O)c1	11.59%	-2.35%
CC(C)NC(=O)Cn1nc2n(Cc3ccco3)c(=O)c3sccc3n2c1=O	9.36%	3.27%
